Results: article PMC7862700, “An all-to-all approach to the identification of sequence-specific readers for epigenetic DNA modifications on cytosine”

Experiments:
Assay in all cases: DAPPL (digital affinity profiling via proximity ligation, sequencing); 10 mM Tris-HCl pH 7.5, 50 mM NaCl, 1 mM DTT, 4% glycerol, room temperature, 30 min; GST-TFs on glutathione beads, 16-mer random dsDNA library, 0.1% formaldehyde crosslink after washing; high values mean tight binding
FLI1 = target: T1, FLI1 (Homo sapiens, UniProt Q01543 1-452); conditions: protein: recombinant; tags: N-terminal GST; dsDNA, one strand shown
T1 sequence: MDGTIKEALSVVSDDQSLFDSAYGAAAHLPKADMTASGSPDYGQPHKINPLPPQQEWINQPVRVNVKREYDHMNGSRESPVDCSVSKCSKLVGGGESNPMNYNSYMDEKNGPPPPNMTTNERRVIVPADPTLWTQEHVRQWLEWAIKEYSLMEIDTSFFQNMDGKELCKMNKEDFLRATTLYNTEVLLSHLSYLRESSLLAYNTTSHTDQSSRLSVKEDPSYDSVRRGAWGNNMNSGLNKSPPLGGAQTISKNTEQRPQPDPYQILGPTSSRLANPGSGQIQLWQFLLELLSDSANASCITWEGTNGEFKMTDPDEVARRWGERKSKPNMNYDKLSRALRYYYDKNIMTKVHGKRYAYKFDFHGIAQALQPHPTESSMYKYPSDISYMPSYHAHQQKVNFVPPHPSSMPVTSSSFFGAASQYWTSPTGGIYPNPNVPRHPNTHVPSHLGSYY
In short: (§1)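 Pools were built from human transcription factors expressed in yeast as GST fusions, captured on glutathione beads and DNA-barcoded, along with a tag-only sample. Incubation with 200 nmole of a 16-mer random double-stranded DNA library lasted 30 min at room temperature in Tris/NaCl/DTT/glycerol buffer, and was followed by washing, 0.1% formaldehyde crosslinking, proximity ligation, PCR amplification and Illumina NextSeq500 sequencing. Binding signal is the quotient of each hexamer's read frequency for a factor and its frequency for the tag-only sample.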

ELK1 = target: T2, ELK1 (Homo sapiens, UniProt P19419 1-428); conditions: protein: recombinant; tags: N-terminal GST; dsDNA, one strand shown
T2 sequence: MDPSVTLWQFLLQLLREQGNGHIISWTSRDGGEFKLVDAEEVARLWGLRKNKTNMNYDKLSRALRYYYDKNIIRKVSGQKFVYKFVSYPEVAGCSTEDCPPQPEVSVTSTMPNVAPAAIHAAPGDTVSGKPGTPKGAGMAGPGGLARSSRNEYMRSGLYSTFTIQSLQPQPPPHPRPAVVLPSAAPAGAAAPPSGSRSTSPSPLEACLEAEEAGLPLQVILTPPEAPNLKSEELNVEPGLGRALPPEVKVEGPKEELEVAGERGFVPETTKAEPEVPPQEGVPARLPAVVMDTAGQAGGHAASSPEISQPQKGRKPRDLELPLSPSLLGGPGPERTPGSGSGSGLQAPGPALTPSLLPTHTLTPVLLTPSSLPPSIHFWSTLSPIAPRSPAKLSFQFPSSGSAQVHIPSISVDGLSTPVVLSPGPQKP
In short: as §1

GABPA = target: T3, GABPA (Homo sapiens, UniProt Q06546 1-454); conditions: protein: recombinant; tags: N-terminal GST; dsDNA, one strand shown
T3 sequence: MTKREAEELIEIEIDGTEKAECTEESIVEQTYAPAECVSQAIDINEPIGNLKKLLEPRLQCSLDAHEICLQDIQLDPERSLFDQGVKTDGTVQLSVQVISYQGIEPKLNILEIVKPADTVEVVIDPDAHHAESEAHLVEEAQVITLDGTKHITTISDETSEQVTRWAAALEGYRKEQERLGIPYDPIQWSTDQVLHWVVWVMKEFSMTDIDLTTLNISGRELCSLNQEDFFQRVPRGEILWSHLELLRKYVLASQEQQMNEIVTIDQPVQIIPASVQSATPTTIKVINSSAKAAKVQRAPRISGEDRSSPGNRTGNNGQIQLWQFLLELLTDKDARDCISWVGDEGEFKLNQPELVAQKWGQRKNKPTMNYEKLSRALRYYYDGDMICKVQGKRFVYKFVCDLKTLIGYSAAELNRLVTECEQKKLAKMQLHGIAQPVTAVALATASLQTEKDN
In short: as §1

ERG = target: T4, ERG (Homo sapiens, UniProt P11308 1-479); conditions: protein: recombinant; tags: N-terminal GST; dsDNA, one strand shown
T4 sequence: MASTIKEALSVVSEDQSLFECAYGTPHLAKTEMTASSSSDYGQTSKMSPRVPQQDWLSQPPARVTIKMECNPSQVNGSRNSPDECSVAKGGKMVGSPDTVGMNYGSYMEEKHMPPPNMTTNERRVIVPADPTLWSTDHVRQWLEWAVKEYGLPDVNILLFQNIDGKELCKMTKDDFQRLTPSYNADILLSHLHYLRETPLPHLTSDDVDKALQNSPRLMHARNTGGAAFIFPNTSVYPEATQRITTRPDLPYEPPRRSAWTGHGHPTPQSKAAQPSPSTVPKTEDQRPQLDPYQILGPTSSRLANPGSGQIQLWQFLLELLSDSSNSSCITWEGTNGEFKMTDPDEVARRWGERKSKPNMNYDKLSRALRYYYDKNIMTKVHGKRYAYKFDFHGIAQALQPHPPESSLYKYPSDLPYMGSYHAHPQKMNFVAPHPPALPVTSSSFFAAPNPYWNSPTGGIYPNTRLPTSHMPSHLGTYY
In short: as §1

ELF1 = ELF1 (Homo sapiens, UniProt P32519 1-619); conditions: protein: recombinant; tags: N-terminal GST; dsDNA, one strand shown
Sequence of ELF1 (P32519 whole entry): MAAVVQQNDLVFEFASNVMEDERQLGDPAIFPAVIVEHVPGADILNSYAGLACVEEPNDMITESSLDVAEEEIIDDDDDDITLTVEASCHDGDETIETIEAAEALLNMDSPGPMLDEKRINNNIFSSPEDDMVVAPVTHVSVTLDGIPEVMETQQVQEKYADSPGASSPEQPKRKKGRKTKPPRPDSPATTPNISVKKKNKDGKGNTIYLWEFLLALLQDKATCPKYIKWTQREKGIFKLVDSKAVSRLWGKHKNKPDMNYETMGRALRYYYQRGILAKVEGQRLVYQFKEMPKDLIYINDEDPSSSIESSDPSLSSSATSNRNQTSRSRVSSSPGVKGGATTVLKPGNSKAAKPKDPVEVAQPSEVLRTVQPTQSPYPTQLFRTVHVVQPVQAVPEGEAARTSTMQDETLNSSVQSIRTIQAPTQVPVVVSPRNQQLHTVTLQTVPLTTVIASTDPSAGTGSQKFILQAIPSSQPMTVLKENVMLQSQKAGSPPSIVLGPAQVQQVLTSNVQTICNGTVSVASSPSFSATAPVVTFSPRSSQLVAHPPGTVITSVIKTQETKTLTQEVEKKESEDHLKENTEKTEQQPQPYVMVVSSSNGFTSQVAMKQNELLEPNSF
In short: as §1

EHF = target: T5, EHF (Homo sapiens, UniProt Q9NZC4 1-300); conditions: protein: recombinant; tags: N-terminal GST; dsDNA, one strand shown
T5 sequence: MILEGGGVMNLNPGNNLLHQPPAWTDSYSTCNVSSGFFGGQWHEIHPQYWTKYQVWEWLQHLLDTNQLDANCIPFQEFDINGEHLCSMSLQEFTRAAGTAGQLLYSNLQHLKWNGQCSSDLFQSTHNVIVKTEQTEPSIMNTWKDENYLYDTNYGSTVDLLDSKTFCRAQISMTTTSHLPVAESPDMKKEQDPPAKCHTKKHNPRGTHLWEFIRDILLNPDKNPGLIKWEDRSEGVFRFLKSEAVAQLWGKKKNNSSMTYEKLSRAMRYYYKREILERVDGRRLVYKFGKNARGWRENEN
In short: as §1

SPI1 = SPI1 (Homo sapiens, UniProt P17947 1-270); conditions: protein: recombinant; tags: N-terminal GST; dsDNA, one strand shown
In short: as §1

SPIB = SPIB (Homo sapiens, UniProt Q01892 1-262); conditions: protein: recombinant; tags: N-terminal GST; dsDNA, one strand shown
Sequence of SPIB (Q01892 whole entry): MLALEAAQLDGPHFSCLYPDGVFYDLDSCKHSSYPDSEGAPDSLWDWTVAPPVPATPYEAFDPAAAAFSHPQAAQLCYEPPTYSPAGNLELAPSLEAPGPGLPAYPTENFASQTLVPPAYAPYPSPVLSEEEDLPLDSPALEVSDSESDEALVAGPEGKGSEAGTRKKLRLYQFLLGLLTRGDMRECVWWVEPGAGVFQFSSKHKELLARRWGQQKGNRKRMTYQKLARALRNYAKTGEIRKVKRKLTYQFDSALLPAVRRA
In short: as §1

ELK3 = target: T6, ELK3 (Homo sapiens, UniProt P41970 1-407); conditions: protein: recombinant; tags: N-terminal GST; dsDNA, one strand shown
T6 sequence: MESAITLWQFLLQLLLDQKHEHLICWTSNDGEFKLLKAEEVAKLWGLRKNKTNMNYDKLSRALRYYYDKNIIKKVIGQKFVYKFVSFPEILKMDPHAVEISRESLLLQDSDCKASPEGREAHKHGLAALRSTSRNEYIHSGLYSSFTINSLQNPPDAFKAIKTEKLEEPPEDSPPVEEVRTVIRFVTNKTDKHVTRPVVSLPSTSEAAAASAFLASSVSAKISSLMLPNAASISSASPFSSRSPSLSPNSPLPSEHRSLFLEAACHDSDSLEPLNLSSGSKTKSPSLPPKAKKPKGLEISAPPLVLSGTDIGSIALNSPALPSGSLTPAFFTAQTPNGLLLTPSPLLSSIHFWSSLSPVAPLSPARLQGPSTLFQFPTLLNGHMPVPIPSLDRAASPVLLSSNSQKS
In short: as §1

FEV = target: T7, FEV (Homo sapiens, UniProt Q99581 1-238); conditions: protein: recombinant; tags: N-terminal GST; dsDNA, one strand shown
T7 sequence: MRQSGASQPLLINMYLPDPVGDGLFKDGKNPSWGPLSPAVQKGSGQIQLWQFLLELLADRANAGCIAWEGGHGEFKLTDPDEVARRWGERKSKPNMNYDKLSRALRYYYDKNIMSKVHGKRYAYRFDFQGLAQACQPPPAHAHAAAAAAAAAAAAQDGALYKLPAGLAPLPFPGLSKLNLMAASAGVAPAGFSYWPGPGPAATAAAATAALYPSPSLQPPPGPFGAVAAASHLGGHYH
In short: as §1

ETV5 = ETV5 (Homo sapiens, UniProt P41161 1-510); conditions: protein: recombinant; tags: N-terminal GST; dsDNA, one strand shown
Sequence of ETV5 (P41161 whole entry): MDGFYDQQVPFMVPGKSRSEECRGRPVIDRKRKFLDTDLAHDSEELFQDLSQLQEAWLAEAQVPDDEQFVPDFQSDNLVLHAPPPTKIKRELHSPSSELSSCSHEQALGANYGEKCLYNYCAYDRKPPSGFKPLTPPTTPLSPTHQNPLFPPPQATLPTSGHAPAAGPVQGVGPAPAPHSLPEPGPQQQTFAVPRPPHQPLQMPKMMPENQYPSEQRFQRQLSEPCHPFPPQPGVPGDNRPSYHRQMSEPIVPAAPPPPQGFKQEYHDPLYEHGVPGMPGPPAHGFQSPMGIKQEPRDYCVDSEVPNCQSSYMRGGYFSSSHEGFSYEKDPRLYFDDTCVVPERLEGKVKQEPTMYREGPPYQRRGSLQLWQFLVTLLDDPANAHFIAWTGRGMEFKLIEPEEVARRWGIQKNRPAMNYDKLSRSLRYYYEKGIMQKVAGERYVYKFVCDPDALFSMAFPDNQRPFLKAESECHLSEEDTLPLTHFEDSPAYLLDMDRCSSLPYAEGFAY
In short: as §1

HSF1 = HSF1 (Homo sapiens, UniProt Q00613 1-529); conditions: protein: recombinant; tags: N-terminal GST; chain copies: 3; dsDNA, one strand shown
Sequence of HSF1 (Q00613 whole entry): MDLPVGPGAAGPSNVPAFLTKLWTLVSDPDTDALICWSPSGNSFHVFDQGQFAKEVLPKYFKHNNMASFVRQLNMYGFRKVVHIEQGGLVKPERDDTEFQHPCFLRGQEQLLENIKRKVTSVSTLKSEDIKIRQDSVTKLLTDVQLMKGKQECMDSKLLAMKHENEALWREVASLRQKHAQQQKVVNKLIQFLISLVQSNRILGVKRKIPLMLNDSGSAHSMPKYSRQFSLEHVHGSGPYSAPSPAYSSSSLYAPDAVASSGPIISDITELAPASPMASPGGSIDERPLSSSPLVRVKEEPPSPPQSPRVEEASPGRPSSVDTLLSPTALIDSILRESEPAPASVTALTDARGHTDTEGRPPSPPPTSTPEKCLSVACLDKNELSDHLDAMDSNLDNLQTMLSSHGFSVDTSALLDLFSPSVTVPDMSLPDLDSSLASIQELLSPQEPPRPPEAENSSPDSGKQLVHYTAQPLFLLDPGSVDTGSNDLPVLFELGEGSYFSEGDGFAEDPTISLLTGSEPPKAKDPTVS
In short: as §1

SPIC = target: T8, SPIC (Homo sapiens, UniProt Q8N5J4 1-248); conditions: protein: recombinant; tags: N-terminal GST; dsDNA, one strand shown
T8 sequence: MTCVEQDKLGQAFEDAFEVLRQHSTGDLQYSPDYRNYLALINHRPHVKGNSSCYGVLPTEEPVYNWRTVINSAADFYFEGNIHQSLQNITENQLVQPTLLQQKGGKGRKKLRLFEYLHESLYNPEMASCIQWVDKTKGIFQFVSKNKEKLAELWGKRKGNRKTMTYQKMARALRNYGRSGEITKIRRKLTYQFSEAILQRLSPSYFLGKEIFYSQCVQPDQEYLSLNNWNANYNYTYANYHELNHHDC
In short: as §1

ELF4 = ELF4 (Homo sapiens, UniProt Q99607 1-663); conditions: protein: recombinant; tags: N-terminal GST; dsDNA, one strand shown
Sequence of ELF4 (Q99607 whole entry): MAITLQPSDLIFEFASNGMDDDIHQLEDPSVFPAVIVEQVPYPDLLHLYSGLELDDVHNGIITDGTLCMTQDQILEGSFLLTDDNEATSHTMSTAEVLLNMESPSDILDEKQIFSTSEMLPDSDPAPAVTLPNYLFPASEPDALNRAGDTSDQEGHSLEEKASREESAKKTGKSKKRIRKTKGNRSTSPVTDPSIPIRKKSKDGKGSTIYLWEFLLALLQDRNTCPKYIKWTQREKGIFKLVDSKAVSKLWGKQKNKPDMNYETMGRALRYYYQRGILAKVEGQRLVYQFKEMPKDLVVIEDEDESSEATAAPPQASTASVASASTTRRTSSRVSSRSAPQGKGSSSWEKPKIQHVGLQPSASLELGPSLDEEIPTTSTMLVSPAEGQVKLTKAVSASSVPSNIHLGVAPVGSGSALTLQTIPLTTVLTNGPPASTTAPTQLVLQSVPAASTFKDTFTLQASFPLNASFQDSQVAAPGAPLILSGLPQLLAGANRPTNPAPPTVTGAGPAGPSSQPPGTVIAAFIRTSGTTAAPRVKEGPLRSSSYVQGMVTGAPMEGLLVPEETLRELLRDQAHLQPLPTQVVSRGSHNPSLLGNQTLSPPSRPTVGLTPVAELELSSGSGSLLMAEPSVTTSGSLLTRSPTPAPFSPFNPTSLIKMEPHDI
In short: as §1

ELK4 = target: T9, ELK4 (Homo sapiens, UniProt P28324-2 1-405); conditions: protein: recombinant; tags: N-terminal GST; dsDNA, one strand shown
T9 sequence: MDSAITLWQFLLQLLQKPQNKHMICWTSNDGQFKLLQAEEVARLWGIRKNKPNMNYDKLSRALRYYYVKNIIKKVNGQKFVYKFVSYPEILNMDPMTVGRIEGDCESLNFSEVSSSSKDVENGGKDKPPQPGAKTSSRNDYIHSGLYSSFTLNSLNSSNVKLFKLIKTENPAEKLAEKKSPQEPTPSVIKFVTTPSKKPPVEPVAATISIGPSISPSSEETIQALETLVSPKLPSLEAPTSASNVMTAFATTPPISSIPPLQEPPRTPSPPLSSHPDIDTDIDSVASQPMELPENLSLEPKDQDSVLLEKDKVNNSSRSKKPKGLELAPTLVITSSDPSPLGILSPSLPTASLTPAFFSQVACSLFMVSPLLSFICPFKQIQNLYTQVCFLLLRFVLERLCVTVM
In short: as §1

ETV2 = target: T10, ETV2 (Homo sapiens, UniProt O00321 1-342); conditions: protein: recombinant; tags: N-terminal GST; dsDNA, one strand shown
T10 sequence: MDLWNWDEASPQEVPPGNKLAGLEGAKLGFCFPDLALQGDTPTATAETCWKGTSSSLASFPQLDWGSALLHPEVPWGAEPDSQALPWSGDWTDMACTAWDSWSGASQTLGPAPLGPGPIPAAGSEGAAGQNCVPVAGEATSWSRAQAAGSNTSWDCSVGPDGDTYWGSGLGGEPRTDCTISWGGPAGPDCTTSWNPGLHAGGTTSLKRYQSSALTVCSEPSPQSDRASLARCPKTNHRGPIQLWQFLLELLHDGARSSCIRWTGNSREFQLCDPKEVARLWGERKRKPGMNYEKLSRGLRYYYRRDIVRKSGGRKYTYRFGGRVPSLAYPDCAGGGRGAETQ
In short: as §1

ELF3 = target: T11, ELF3 (Homo sapiens, UniProt P78545 1-371); conditions: protein: recombinant; tags: N-terminal GST; dsDNA, one strand shown
T11 sequence: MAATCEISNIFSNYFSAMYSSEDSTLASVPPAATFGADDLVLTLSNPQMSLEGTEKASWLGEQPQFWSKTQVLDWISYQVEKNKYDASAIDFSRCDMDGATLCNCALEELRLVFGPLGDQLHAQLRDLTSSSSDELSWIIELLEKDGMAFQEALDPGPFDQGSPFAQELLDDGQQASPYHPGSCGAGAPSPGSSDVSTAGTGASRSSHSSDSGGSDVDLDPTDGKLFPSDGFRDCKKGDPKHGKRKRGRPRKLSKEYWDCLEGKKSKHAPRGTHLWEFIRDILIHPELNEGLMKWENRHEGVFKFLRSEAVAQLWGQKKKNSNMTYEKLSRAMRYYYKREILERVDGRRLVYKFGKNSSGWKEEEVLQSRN
In short: as §1

CRX = CRX (Homo sapiens, UniProt O43186 1-299); conditions: protein: recombinant; tags: N-terminal GST; dsDNA, one strand shown
Sequence of CRX (O43186 whole entry): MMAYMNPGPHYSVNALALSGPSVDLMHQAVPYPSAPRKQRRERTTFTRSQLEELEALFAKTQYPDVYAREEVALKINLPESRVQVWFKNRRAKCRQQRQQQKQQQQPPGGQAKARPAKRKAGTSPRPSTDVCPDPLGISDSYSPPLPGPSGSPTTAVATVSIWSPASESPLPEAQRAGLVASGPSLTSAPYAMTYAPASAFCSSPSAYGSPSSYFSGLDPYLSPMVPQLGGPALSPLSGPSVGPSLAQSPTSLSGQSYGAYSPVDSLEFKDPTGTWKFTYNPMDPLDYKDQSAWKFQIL
In short: as §1

ETV1 = ETV1 (Homo sapiens, UniProt P50549 1-477); conditions: protein: recombinant; tags: N-terminal GST; dsDNA, one strand shown
Sequence of ETV1 (P50549 whole entry): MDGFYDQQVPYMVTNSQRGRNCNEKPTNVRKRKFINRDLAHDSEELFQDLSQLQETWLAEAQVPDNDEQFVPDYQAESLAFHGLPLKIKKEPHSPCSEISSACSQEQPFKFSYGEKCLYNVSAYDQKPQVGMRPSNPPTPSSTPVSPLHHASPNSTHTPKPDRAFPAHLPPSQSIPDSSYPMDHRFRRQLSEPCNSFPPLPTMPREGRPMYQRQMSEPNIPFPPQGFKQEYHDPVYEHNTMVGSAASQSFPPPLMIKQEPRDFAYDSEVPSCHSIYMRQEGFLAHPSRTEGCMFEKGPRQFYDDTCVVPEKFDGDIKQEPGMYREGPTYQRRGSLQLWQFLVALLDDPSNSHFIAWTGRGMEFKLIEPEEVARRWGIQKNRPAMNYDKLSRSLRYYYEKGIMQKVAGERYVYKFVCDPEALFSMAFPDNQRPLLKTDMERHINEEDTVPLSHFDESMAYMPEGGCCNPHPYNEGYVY
In short: as §1

Sequence: AATATT
- binding signal (FLI1): 1.39 fold enrichment (6-mer frequency, TF over GST control)
- binding signal (ELK1): 1.29 fold enrichment (6-mer frequency, TF over GST control)
- binding signal (GABPA): 1.29 fold enrichment (6-mer frequency, TF over GST control)
- binding signal (ERG): 1.18 fold enrichment (6-mer frequency, TF over GST control)
- binding signal (ELF1): 1.36 fold enrichment (6-mer frequency, TF over GST control)
- binding signal (EHF): 1.32 fold enrichment (6-mer frequency, TF over GST control)
- binding signal (SPI1): 1.23 fold enrichment (6-mer frequency, TF over GST control)
- binding signal (SPIB): 1.34 fold enrichment (6-mer frequency, TF over GST control)
- binding signal (ELK3): 1.42 fold enrichment (6-mer frequency, TF over GST control)
- binding signal (FEV): 1.3 fold enrichment (6-mer frequency, TF over GST control)
- binding signal (ETV5): 1.4 fold enrichment (6-mer frequency, TF over GST control)
- binding signal (HSF1): 1.93 fold enrichment (6-mer frequency, TF over GST control)
- binding signal (SPIC): 1.45 fold enrichment (6-mer frequency, TF over GST control)
- binding signal (ELF4): 1.38 fold enrichment (6-mer frequency, TF over GST control)
- binding signal (ELK4): 1.35 fold enrichment (6-mer frequency, TF over GST control)
- binding signal (ETV2): 1.23 fold enrichment (6-mer frequency, TF over GST control)
- binding signal (ELF3): 1.36 fold enrichment (6-mer frequency, TF over GST control)
- binding signal (CRX): 1.61 fold enrichment (6-mer frequency, TF over GST control)
- binding signal (ETV1): 1.36 fold enrichment (6-mer frequency, TF over GST control)
